# This is a sample that favours compounds with a hit; in the whole collection about 19% have one here.
# IL-1B inflam inh = qHTS for Inhibitors of Inflammasome Signaling: IL-1-beta AlphaLISA Primary Screen; THP-1 LPS/ATP IL-1B secretion, AlphaLISA, 16 h; hits give low values; activity change, % at 57.5 µM; actives 4.7% (n = 360,000); in the data active means activity change below about -50%; inconclusive means mostly about -30% to -49%
#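 THP-1 cells pretreated 1 hr with compounds (up to 57.5 uM final), then stimulated with LPS (250 ng/mL final) plus ATP (1.25 mM final); secreted IL-1B measured by AlphaLISA after 16 hr, decreased signal indicating inhibition.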
# DT40 TDP1 no CPT = qHTS for Inhibitors of human tyrosyl-DNA phosphodiesterase 1 (TDP1): qHTS in cells in absence of CPT. DT40 Tdp1-/- hTDP1 cells, no CPT, ATP luminescence, 48 h. actives 15% (n = 420,000). Potency, µM (titrated, usually from 46.2 µM), actives largely listed as inhibitors. AID 686978, 2013; further: nearly all actives have a fitted effect of over 55% in size
#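 DT40 Tdp1-/-;hTDP1 cells, no CPT (DMSO vehicle only), 400 cells/well; compounds pin-transferred; ≥48 hr, 37 °C; CellTiter-Glo 30 min RT dark, luminescence read.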
# TGFb inhibitor = qHTS for Inhibitors of TGF-b. HepG2 CAGA-GFP TGF-b/SMAD3 reporter, GFP fluorescence, 18 h; TGF-beta stimulated, 500 pg/mL final. Potency, µM (titrated, usually from 46.1 µM), actives largely listed as inhibitors. actives 1.2% (n = 410,000); further: nearly all actives have a fitted effect of over 65% in size
#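 Read-out: total well GFP (ex488/em500-530) summed from mean per-cell fluorescence. Cells: HEPG2 CAGA-GFP, 1% FBS DMEM, 18 h at 37 degrees C with 500 pg/mL final TGF-beta. Unstimulated wells served as the full-inhibition control; stimulated DMSO wells = 0%.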
# S-ASM inh = Inhibitors of Secretory Acid Sphingomyelinase (S-ASM): qHTS. Sphingomyelin phosphodiesterase (Homo sapiens), P17405. placental ASM, HMU-PC fluorogenic substrate, 60 min. Potency, µM (highest dose often 57.5 µM), most hits filed as inhibitors. actives 0.006% (n = 340,000). AID 504937, 2011
# Target sequence (P17405 47-631 limits assumed): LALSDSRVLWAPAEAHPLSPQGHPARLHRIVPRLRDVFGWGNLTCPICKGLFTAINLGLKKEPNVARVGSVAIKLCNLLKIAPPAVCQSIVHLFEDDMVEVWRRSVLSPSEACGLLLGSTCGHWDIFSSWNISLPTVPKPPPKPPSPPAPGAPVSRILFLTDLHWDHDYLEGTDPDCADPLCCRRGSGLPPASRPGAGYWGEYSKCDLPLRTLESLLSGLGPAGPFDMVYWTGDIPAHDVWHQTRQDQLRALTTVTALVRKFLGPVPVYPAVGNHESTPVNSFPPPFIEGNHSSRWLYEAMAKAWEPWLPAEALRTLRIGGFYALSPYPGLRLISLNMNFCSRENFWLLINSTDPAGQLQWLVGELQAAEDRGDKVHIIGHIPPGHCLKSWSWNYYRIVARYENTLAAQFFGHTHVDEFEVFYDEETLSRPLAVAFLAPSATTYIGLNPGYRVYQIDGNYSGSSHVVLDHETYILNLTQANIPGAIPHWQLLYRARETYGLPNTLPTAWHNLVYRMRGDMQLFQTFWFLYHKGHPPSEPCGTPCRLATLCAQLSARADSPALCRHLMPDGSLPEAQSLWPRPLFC
#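 qHTS format. ASM enzyme prepared from human placenta hydrolyses the fluorogenic substrate HMU-PC0 (9 uM final) over 60 min at 37 °C after a 10 min compound preincubation.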
# TDP1 cell CPT = qHTS for Inhibitors of human tyrosyl-DNA phosphodiesterase 1 (TDP1): qHTS in cells in presence of CPT. chicken DT40 Tdp1-/-;hTDP1 cells + 20 nM CPT, ATP luminescence, 48 h. Potency, µM (doses to about 46.2 µM), hits mostly inhibitors. actives 12% (n = 420,000); further: nearly all actives have a fitted effect of over 55% in size
#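 Cell growth measured by CellTiter-Glo luminescence after a minimum 48 h, 37 C compound exposure with 20 nM CPT in Tdp1-knockout DT40 cells stably expressing hTDP1, seeded 400/well; qHTS titration format.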
# HepG2 tox = qHTS for Inhibitors of TGF-b: Cytotox Counterscreen; Potency, µM (doses to about 46.1 µM), most hits filed as cytotoxic; HepG2 CAGA-GFP viability, ATP luminescence, 18 h; actives 0.76% (n = 410,000)
#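 HepG2 CAGA-GFP cells (1000/well, DMEM with 1% FBS) received compound, then TGF-beta at 500 pg/mL final, and were incubated 18 hours at 37 degrees C. Viability was read by CellTiter-Glo luminescence. Media-only wells were set as complete cell-killing and DMSO as no toxicity.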
# Numbers stand for hits; – = inactive; ? = inconclusive; · = not tested or not shown. Unless noted, the call rests on the fitted dose curve; in most records, active means well fitted curve in the direction sought with a large enough effect; inconclusive means small, poorly fitted or top-dose-only effect, or another doubt; inactive means no such curve, though single readings can be large; an effect the other way counts as inactive or inconclusive.
SMILES,IL-1B inflam inh,DT40 TDP1 no CPT,TGFb inhibitor,S-ASM inh,TDP1 cell CPT,HepG2 tox
O=C(Nc1cccc(S(=O)(=O)N2CCCC2)c1)c1ccc2ccccc2n1,?,23µM,–,–,21µM,–
CC1=C(CC[C@@H](C)CO)OC2CC3C4CCC5CC(O)CCC5(C)C4CC(=O)C3(C)C12 (stereo partly specified),-66,?,–,–,?,–
O=C(NCc1ccc(F)cc1)c1ccc(Nc2nc3ccccc3n3nnnc23)cc1,·,15µM,–,·,21µM,–
CCOCCCNC(=O)C(c1ccc(C)cc1)N(Cc1cccs1)C(=O)c1ccccc1O (stereo unspecified),-108,?,–,–,–,–
O=C(O)/C=C/C(=O)c1c(-c2ccccc2)[nH]c2ccccc12,–,?,13µM,–,?,–
COC(=O)C(C(=O)OC)C(CC(=O)c1ccc(C)cc1)c1cc(OC)c(OC)c(OC)c1 (stereo unspecified),–,–,–,–,–,–
Cc1ccc(S(=O)(=O)/N=C2\C=C(NS(=O)(=O)c3ccccc3)C(=O)c3ccccc32)cc1,–,26µM,?,–,21µM,–
CO/N=C/C(=N\Nc1ccc(OC)cc1)C(=O)c1ccc(F)cc1,–,?,–,–,?,–
O=[N+]([O-])c1ccc(/C=N/Nc2nc(-c3ccccc3)c3cc(Br)ccc3n2)o1,–,20.6µM,–,–,16.4µM,–
O=C(NCc1ccc(Cl)cc1)C(=O)Nc1cccc(Br)c1,·,–,–,·,–,–
COc1ccc(COC(=O)C2=C(C)NC(=O)NC2c2ccc(OC)cc2)cc1 (stereo unspecified),–,?,?,–,?,–
Cc1cccc(Cn2nnc3ccccc32)c1O,–,–,–,–,?,–
CC1CCN(c2nc3ccc(C(=O)NCc4ccc(Cl)cc4)cc3s2)CC1,·,?,–,·,?,–
O=S(=O)(c1ccccc1C(F)(F)F)N1CCN(c2nc(-c3cccs3)nc3ccccc23)CC1,·,11µM,–,·,13µM,–
COC1=C(N)C(=O)c2nc(-c3nc(C(=O)O)c(C)c(-c4ccc(OC)c(OC)c4O)c3N)ccc2C1=O,-106.3,0.103µM,0.282µM,–,0.0411µM,–
CN1CC(=O)N(CC(=O)Nc2cccc(S(=O)(=O)N3CCOCC3)c2)C1=O,–,–,–,–,–,–
COC(=O)CN1C(=O)CSc2ccc(S(=O)(=O)N3CCOCC3)cc21,·,–,–,·,–,–
CN1CCN(C(=O)C2=C[C@@H](C(C)(C)C)C[C@@H](OCc3ccc(CO)cc3)O2)CC1,–,–,–,–,–,–
O=[N+]([O-])c1ccc(Cl)cc1Sc1ccccn1,–,–,–,–,–,–
CC1(C(=O)NS(=O)(=O)c2cccc(Cl)c2)CCN1C(=O)c1cccc2ccccc12 (stereo unspecified),–,–,–,·,–,–
CCCCN(C(=O)c1ccccc1OCc1ccc(F)cc1)c1c(N)n(CCC)c(=O)[nH]c1=O,–,?,–,–,18.4µM,–
Cc1ccc2[nH]cc(C(=O)NCc3cccs3)c(=O)c2c1,-71,23µM,–,–,23µM,–
COc1ccc([C@H]2CC(=O)C=C(c3ccc(-c4ccccc4)cc3)C2)cc1OC,–,–,–,–,–,–
CCN(CC)CCNC(=O)Cn1cnc2sc(C)c(S(=O)(=O)N3CCN(c4ncccn4)CC3)c2c1=O,–,–,–,–,–,–
COCC(=O)N1CCC2(CC1)CN(C(c1ccccc1)c1ccccc1)C2,·,–,·,·,–,·
SMILES,IL-1B inflam inh,DT40 TDP1 no CPT,TGFb inhibitor,S-ASM inh,TDP1 cell CPT,HepG2 tox
Cc1cc(C)cc(NC(=O)CCc2c(C)nc3c4cccnc4nn3c2C)c1,·,18µM,?,·,–,–
Cc1cccc(-n2ncc3c(N4CCCC4)ncnc32)c1,–,–,–,–,–,–
CCc1ccc(C2C3=C(CC(C)(C)CC3=O)OC3=C2C(=O)CC(C)(C)C3)cc1,–,23.1µM,–,–,?,–
Cc1cc(Oc2ccc(Cl)cc2Cl)nc(C#N)n1,·,18µM,·,·,11µM,·
COC(=O)c1cc(=O)n(Cc2cccs2)c(=Nc2ccc(F)cc2)s1,–,21µM,?,–,?,–
Cc1cc(NC(=O)COC(=O)COc2ccc(C(=O)c3ccccc3)cc2)no1,–,–,–,–,–,–
NC(=O)Cn1c(=O)n(-c2ccc(F)c(Cl)c2)c(=O)c2sc3ccccc3c21,·,?,–,·,–,–
O=c1[nH]cnc2c1nc(NCc1ccccc1)n2C1O[C@@H](CO)[C@H](O)[C@@H]1O (stereo partly specified),–,–,–,–,–,–
O=C(Nc1ccc(Cc2ccncc2)cc1)c1ccc(Br)o1,?,–,–,–,–,–
CCC(O)CNC(=O)c1cnn(-c2ncc3c(n2)-c2ccccc2CCC3)c1C1CC1 (stereo unspecified),·,?,·,·,–,·
CN(C(=O)CSc1nc(N)c2c3c(sc2n1)CSC(C)(C)C3)c1ccccc1,-55,16µM,?,–,16µM,–
COc1ccc(S(=O)(=O)N(CCc2ccccc2)CC(=O)Nc2cc(C)cc(C)c2)cc1OC,·,?,–,·,?,–
CC1CCN(c2nc3ccc(C(=O)NCc4ccccc4Cl)cc3s2)CC1,·,20.6µM,?,·,?,–
CC(/C=C/c1ccccc1)=N\NC(=O)c1ccc2c(c1)OCCO2,–,?,–,–,?,–
CCOC(=O)c1c(C)nc2sc3c(=O)n(-c4ccc(C)cc4)cnc3c2c1-c1ccc(OC)cc1,–,–,–,–,–,–
CCCN1CCN(C(=O)CCNC(=O)Cn2cnc3ccccc3c2=O)CC1,–,–,–,–,–,–
CN(CC(=O)NC(=O)NCc1ccccc1)CC(=O)Nc1ccc(Cl)c(C(F)(F)F)c1,-89.4,20.6µM,?,–,18.4µM,–
COc1ccc(/C=N/Nc2nc3ccccc3[nH]2)cc1OC,-75.3,?,–,–,?,–
O=C(Nc1cccc(F)c1)N1CCCC2(CCN(C(=O)c3ccncc3)CC2)C1,·,0.15µM,·,·,0.13µM,·
COc1ccc(NC(=O)C(NC(=O)c2ccccc2)C(C)C)cc1 (stereo unspecified),–,–,–,–,–,–

# Compound activity: PubChem BioAssay, National Center for Advancing Translational Sciences (NCATS)
